# Screens (PubChem)
# Wnt act: Wnt/beta-catenin pathway activation; Wnt/beta-catenin reporter cell assay, activator, plate reader; activation, % at 9.35 µM; hit rate 1.2% among 300,000; AID 743398; in the data active = activation above about 30%, passing the limit was not always enough; inconclusive = no clear call, values can overlap the other calls;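 also: 0% = neutral control wells and 100% = positive control wells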
# APOBEC3G inh: inhibitors of human APOBEC3G DNA deaminase. inhibition, % at 20 µM. AID 493012. hit rate 0.28% among 330,000. Q9HC16. recombinant A3G, ssDNA deamination FAM/TAMRA fluorescence;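 active = inhibition of at least 40% at 20 µM, with no more than 30% in the related APOBEC3A deaminase screen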;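 also: plate controls were DMSO wells with A3G for no effect and wells lacking A3G enzyme for full effect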
# APOBEC3A inh: blocks human APOBEC3A ssDNA deamination. inhibition, % at 20 µM. recombinant A3A, FAM/TAMRA ssDNA deamination fluorescence. hit rate 0.41% among 330,000. P31941;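 active = at least 40% inhibition at 20 µM here, with at most 30% in a related deaminase screen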;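 also: plate controls were A3A with DMSO for no effect and wells lacking A3A enzyme for full effect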
# Target sequence (P31941 whole entry, looked up): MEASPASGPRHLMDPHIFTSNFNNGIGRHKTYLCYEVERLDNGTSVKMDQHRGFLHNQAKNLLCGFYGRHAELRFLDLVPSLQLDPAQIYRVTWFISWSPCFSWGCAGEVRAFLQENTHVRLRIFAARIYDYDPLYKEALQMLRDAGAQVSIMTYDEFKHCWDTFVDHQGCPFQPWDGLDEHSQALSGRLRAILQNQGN
# PHOSPHO1 inh: inhibitors of human PHOSPHO1 phosphatase. inhibition, % at 13.3 µM. Q8TCT1. recombinant PHOSPHO1, absorbance phosphatase assay. AID 1565. hit rate 1.1% among 290,000; in the data active = inhibition above about 60%
# esBAF inh: inhibitors of esBAF chromatin remodeling in mouse ES cells; Bmi1-luciferase knock-in reporter, 24 h; 100% = twice the neutral-well signal; reporter increase, % at 12.5 µM; hit rate 2% among 350,000; in the data active = activation above about 40%; inconclusive = no clear call, values can overlap the other calls;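 also: 0% = median of the plate's neutral control wells and 100% = double that signal; a rise in the Bmi1 reporter signal indicates esBAF inhibition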
# MITF act: MITF TRPM1 promoter activation in melanoma cells; hit rate 0.75% among 300,000; activation, % at 12.5 µM; SK-MEL-5 TRPM1-promoter luciferase, 24 h; % of positive control, neutral wells = 0;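 active = mean activation of at least 80% with every replicate also reaching 80%; inconclusive = mean reaches 80% but some replicate falls short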;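 also: 0% = neutral control wells and 100% = parthenolide positive control wells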
# Active calls of the source: *; ? = inconclusive; . = no result given. A selection: hits, their analogues and other compounds. The true share with any hit is near 3.6%.
SMILES,Wnt act,APOBEC3G inh,APOBEC3A inh,PHOSPHO1 inh,esBAF inh,MITF act
CO[C@H]1CN(C)C(=O)c2cccc(C#N)c2OC[C@H]2O[C@H](CC[C@@H]2OC)CCN(C)C(=O)[C@H]1C,.,.,.,.,1.4,.
O=C(CSc1n[nH]c(-c2ccccc2)n1)NC(=O)NCc1ccco1,2.4,.,.,87.8*,5.0,3.3
CC(=O)N1[C@H](CO)[C@H](c2ccccc2)[C@@H]1CN(CC(C)C)C(=O)c1ccccn1,.,.,.,.,1.6,.
CC(C)Nc1nc(Cl)nc(Nc2ccccc2)n1,9.8,-4.8,-5.3,19.1,60.5*,44.2
N/C(Cn1cncn1)=N\NC(=O)C(=O)Nc1ccc(Cl)cc1Cl,-10.8,-3.6,-1.3,60.0*,.,-6.4
CC=Cc1ccc2n(c1=O)C[C@@H]1[C@@H](CO)[C@H](C(=O)NC3CCC3)N(C(=O)C3CCC3)[C@H]21 (mixture of isomers),.,.,.,.,1.4,.
CCOc1ccc(/C=C/C2=Cc3c(sc(NC(=O)CSc4n[nH]c(N)n4)c3C#N)C(C)(C)C2)cc1,.,-6.7,-3.6,-83.7,.,5.5
CCCCn1c(N)c(N(Cc2ccccc2OC)C(=O)CC2OC(=O)c3ccccc32)c(=O)[nH]c1=O (stereo unspecified),31.8*,-3.7,-1.1,.,7.5,4.7
COc1ccc(CNC(=O)C[C@@H]2C=C[C@@H](NC(=O)CN(C)C)[C@H](CO)O2)cc1,.,.,.,.,-2.8,.
Cc1ccc2nc(-c3ccc(N4C(=N)SC5CS(=O)(=O)CC54)cc3)sc2c1 (stereo unspecified),.,0.4,2.3,-18.9,.,104.2*
CC(C)CC(=O)Nc1nc(=S)ss1,.,4.4,2.3,10.1,.,-11.6
Fc1ccc2nc(N3CCCC3)sc2c1,-0.3,-12.6,2.9,23.3,?,156.0*
O=C(c1ccccc1)n1c2ccccc2c(=O)n1-c1ccccc1CCl,.,.,.,.,87.1*,.
COc1cccc(Nc2nc3ccc(OC)cc3s2)c1,1.5,-13.6,-0.6,0.6,.,114.8*
CC(C)Oc1ccc(C(=O)NCCCNC(=O)c2cccnc2)cc1,38.2*,-4.2,1.6,16.2,1.6,-3.5
COc1ccc(NC(=O)Nc2cc(C)ccn2)cc1,43.9*,.,.,.,-67.4,9.0
c1ccc(-c2ccc3sccc3n2)cc1,48.0*,-3.9,-2.6,.,.,115.5*
COc1cc(-c2cc3nc(NCc4cccs4)ccn3n2)cc(OC)c1OC,?,.,.,.,-7.4,.
CCN(Cc1cnn(C)c1)C(=O)c1ccc2nc(Cc3ccccc3F)oc2c1,-0.9,.,.,.,21.4,.
CSc1cccc(-n2cc(-c3ccc4c(c3)OCO4)[nH]c2=O)c1,.,.,.,27.3,45.2*,9.9
CC[n+]1c(/C=C/Nc2ccccc2)oc2ccc(OC)cc21,-2.0,2.4,4.9,27.9,.,-8.0
O=C(c1cc2cc(Cl)ccc2o1)N1CCCCCC1,-1.1,-6.9,-3.0,.,65.0*,129.8*
C/C(=N\NC(=O)c1cc(C(C)C)[nH]n1)c1ccncc1,-0.7,0.3,-2.6,-17.4,24.3,11.5
C[C@H](NC(=O)C[C@H]1CC[C@@H](NC(=O)C2CCOCC2)[C@@H](CO)O1)c1ccccc1,.,.,.,.,-2.1,.
COc1ccccc1N1C(=O)CC(Sc2n[nH]c(-c3cccc(C)c3)n2)C1=O (stereo unspecified),.,30.6,-5.2,80.9*,-1.4,18.0
Cc1ccc(-n2[nH]c(C)c(/C=C3/C=Nc4ccccc43)c2=O)cc1C,-1.7,-3.2,-1.5,-19.8,53.8*,8.4
O=C(Nc1ccc(O)cc1)c1c(O)c2c([nH]c1=O)CCCC2,21.3,-3.8,-2.8,-26.7,.,86.4*
Cn1cnc(S(=O)(=O)N[C@@H]2C=C[C@@H](CC(=O)N3CCN(c4ccccc4)CC3)O[C@@H]2CO)c1,.,.,.,.,-4.3,.
CSc1ncc(Cl)c(C(=O)Nc2cccnc2)n1,1.7,-7.9,1.3,.,-2.0,0.5
